# Hit rate of the full screen: of about 300,000 compounds, about 37,000 (12%) were called active. Shown is part of a subset that was picked to be rich in actives. Values without a mark were called inactive. Rule as the data show it: active = max response mostly above about 13% (no sharp cut-off); inactive = mostly below about 14%.
# Test: Cycloheximide Counterscreen for Small Molecule Inhibitors of Shiga Toxin; also: read at 38.3 µM for the half of the compounds with a filed dose; 0% is about no effect
# Details: cell reporter, cycloheximide protein synthesis inhibition counterscreen; stronger effect = higher value
row,SMILES,max response
1,CC(C)(C)c1nnc(NC(=O)C2c3ccccc3Oc3ccccc32)s1,-2.51%
2,O=C(O)c1ccc(/C=C2/SC(=S)N(c3cccc(C(F)(F)F)c3)C2=O)cc1,-7.16%
3,Cc1ccc(Oc2cc(NC(=O)CCCn3nc(C)c([N+](=O)[O-])c3C)cc([N+](=O)[O-])c2)cc1,6.56%
4,COc1ccc(COCC(O)CN2CCC(C(N)=O)CC2)cc1 (configuration not stated),-2.46%
5,CCOC(=O)C1CCN(C(=O)CN2C(=O)c3cccnc3Oc3ccc(C)cc32)CC1,-3.81%
6,Clc1ccc(-n2nnnc2-c2cnc(-c3ccccn3)nc2-c2cccs2)cc1,-3.52%
7,O=C(/C=C/c1ccc(F)cc1)NC(=S)NNC(=O)c1cccnc1,-1.85%
8,COC(=O)c1cc(S(=O)(=O)Nc2ccc(C)c(F)c2)c[nH]1,1.38%
9,CC(Cc1cccs1)NC(=O)c1cccc(Cl)c1 (configuration not stated),54.9% (active)
10,CC(=O)N1c2ccc(S(=O)(=O)NCCC(=O)N(C)C3CCCCC3)cc2CC1C (configuration not stated),10.2%
11,COc1ccccc1OCC(=O)OCn1c(SC)nnc(C)c1=O,-1.41%
12,c1n[nH]c(NCc2ccc3c(c2)OCO3)n1,-1.69%
13,COc1ccc(C(=O)/C=C/c2ccc(OC3CSC3)cc2)cc1,-1.52%
14,CCN(c1ccccc1)S(=O)(=O)c1cc2c(cc1C)n(C)c(=O)c(=O)n2C,1.1%
15,CCOc1ccc(N(C(=O)c2snc(C(N)=O)c2N)C(C(=O)NCC2CCCO2)c2c[nH]c3ccccc23)cc1 (configuration not stated),1.95%
16,CCc1ccc2c(c1)C(c1ccc([N+](=O)[O-])cc1)=NNC(c1ccccc1)=N2,33.3% (active)
17,CC(=O)NCCC(=O)Nc1cc(S(=O)(=O)N2CCCCC2)ccc1Oc1cccc(C)c1,-3.52%
18,O=S1(=O)CCO[C@H]2Cc3ccccc3[C@H]2N1Cc1ccccc1,-1.34%
19,Cc1cccc(OCC(=O)Nc2ccccc2F)c1,44.1% (active)
20,O=C(CSc1nnnn1-c1ccc(O)cc1)c1ccc(F)cc1,23.5% (active)
21,COc1ccc(C(CNC(=O)c2cccnc2SC)N2CCOCC2)cc1 (configuration not stated),-3.3%
22,Cc1ccc(C)c(NC(=S)NNC(=S)Nc2ccc(C(C)C)cc2)c1,31% (active)
23,COC(=O)c1c(NC(=O)COc2ccc(Cl)cc2Cl)sc2c1CC(C)(C)NC2(C)C,0.749%

row,SMILES,max response
1,COc1ccc(N2C(=O)C(CC(=O)Nc3ccccc3)N(Cc3ccc(OC)c(OC)c3)C2=O)cc1 (configuration not stated),14.6%
2,O=C(N/N=C/c1ccco1)c1ccc(C(=O)N/N=C/c2ccco2)o1,11.6%
3,C=CCNc1nc(Nc2ccc(Cl)cc2)nc(OC)n1,35.6% (active)
4,O=C(Nc1ccccc1F)c1ccc(Cn2cc(Br)cn2)cc1,27.6% (active)
5,Cc1ccc(-c2csc(N3CCN(c4cc5c(cc4Cl)nc(-c4ccncc4)n5CCOCCO)CC3)n2)cc1,-1.79%
6,CCC(C)[C@@H](N)C(=O)O (some centres not stated),-4.08%
7,COCCNC(=O)CCCN1C(=O)c2ccccc2Sc2ncccc21,5.87%
8,O=C(NCCCN1CCOCC1)c1cc(-c2ccccc2F)no1,28% (active)
9,Cc1cc(C)c(S(=O)(=O)N(C)CC(=O)NCC2CCCO2)c(C)c1 (configuration not stated),-2.82%
10,O=c1c(-c2ccc(Cl)cc2)[n+]([O-])c2ccccc2n1OCc1nc2ccccc2[nH]1,24.8% (active)
11,CCOC(=O)C1CCN(S(=O)(=O)c2ccc3c(c2)N(C(C)=O)CCO3)CC1,2.65%
12,Cc1nc2ccc(C(=O)N3CCSCC3)cc2s1,11.3% (active)
13,COc1ccccc1-c1nnc(SCC(=O)Nc2cc(C)on2)o1,2.69%
14,Cc1ccc(O)c(CNc2nc3ccccc3[nH]2)c1,19.7% (active)
15,O=C(CN1C(=O)c2cccc3cccc1c23)Nc1ccccc1,-0.618%
16,COc1ccccc1N=Cc1c(O)c2ccccc2oc1=O,9.95%
17,COc1ccc(-c2nc3cc([N+](=O)[O-])ccc3o2)cc1OC,24% (active)
18,COc1ccc(N(C)C(=O)C2CCN(S(=O)(=O)c3cccc4nsnc34)CC2)cc1,-1.67%
19,O=S1(=O)C=C(SCCN2CCCC2)c2ccccc21,4.83%
20,CCS(=O)(=O)Nc1ccc(C2=NN(C(C)=O)C(c3cccs3)C2)cc1 (configuration not stated),16%
21,COc1ccc(NC(=O)CSc2nncc(=O)n2N)cc1OC,-3.35%
22,COCCSc1nnc(NC(=O)CCS(=O)(=O)Cc2ccccc2)s1,-1.53%
23,Cc1ccc(C)c(NC(=O)CSc2nc3c(oc4ccccc43)c(=O)n2-c2ccccc2)c1,0.718%

row,SMILES,max response
1,O=C(NCc1ccc2c(c1)OCO2)C12CC3CC(CC(C3)C1)C2,-3.3%
2,COc1ccc2oc(=O)c(C(=O)N3CCCC3)cc2c1,-2.74%
3,Cc1cccc(NC(=O)c2sc(-c3ccccc3)nc2-c2ccc([N+](=O)[O-])cc2)c1,-2.46%
4,C/C(=N\NC(=S)NCc1ccccc1)C1CCCCC1,-2.61%
5,CCC(=O)Nc1ccc(C(=O)NNC(=O)c2ccc(Cl)cc2)cc1,-0.754%
6,Cc1ccc(NC(=O)CN2C(=O)NC(C)(c3ccc(Cl)cc3)C2=O)c(Br)c1 (configuration not stated),-5.49%
7,Cc1ccc(/C=N/NC(=S)Nc2cccc(S(=O)(=O)N(C)C)c2)o1,11.3%
8,O=C(CSCc1ccc(Cl)cc1)N1CCCCC1,44.9% (active)
9,Cc1ccc(C(C)C)c(OCCSc2nc3ccccc3n2CC(=O)O)c1,-3.05%
10,CCOC(=O)c1c(N)nn(C(=O)c2ccccc2)c1-c1ccccc1,-1.7%
11,COCCOC(=O)c1[nH]c2c(c1C)C(=O)CC(c1ccc(OC)cc1)C2 (configuration not stated),7.29%
12,COc1ccc(C(C(=O)NC(C)(C)C)N(C(=O)Cn2nnc3ccccc32)c2ccc(C(C)=O)cc2)cc1O (configuration not stated),14.1% (active)
13,O=C(CCl)NNc1nc(-c2ccccc2)c2cc(Cl)ccc2n1,-5.34%
14,Cc1cccc(C)c1NC(=S)N(Cc1cccnc1)Cc1ccccc1Cl,-3.98%
15,Cc1nnc(SC(C)C(=O)Nc2ccc(S(=O)(=O)NC3CCCCC3)cc2)s1 (configuration not stated),-4.95%
16,O=C(NCCC1=CCCCC1)c1ccc(Cl)c([N+](=O)[O-])c1,39.2% (active)
17,O=C(CN1C(=O)C2C3C=CC(C3)C2C1=O)Nc1nc(-c2ccccn2)cs1 (configuration not stated),-1.06%
18,Cc1ccc(-c2cnc(NC(=O)CCC(=O)N(C)Cc3ccccc3)n2C)cc1,1.02%
19,CC1CCN(CCCn2c(SCC(=O)NC3CCCC3)nc3ccccc3c2=O)CC1,-1.13%
20,COc1ccccc1Oc1ccc(N/C=C2/CCCC2=O)cc1,15.4% (active)
21,COc1cccc(NC(C)=[N+](C)CCNS(=O)(=O)c2ccc(Cl)cc2)c1,43.4% (active)
22,Cc1c(Cl)cccc1NC(=O)CCC(=O)N/N=C/c1ccco1,-1.66%
23,CO/N=C(/CS(=O)(=O)c1ccc(Br)cc1)c1ccc(OC)cc1,0.74%

row,SMILES,max response
1,COc1ccc(CN2CCN(C(=O)CCC(=O)Nc3nnc(C(C)C)s3)CC2)cc1F,-9.15%
2,N#C/C(=C1\CCCN1)c1nc(-c2ccccc2)cs1,23% (active)
3,O=C(Nc1cccc(F)c1)[C@@H]1CCCN1,-0.0627%
4,CCOC(=O)c1oc2ccccc2c1NC(=O)c1cccs1,-3.1%
5,CN(C)/C=C(/C(=O)c1ccccc1)S(=O)(=O)c1ccc(Cl)cc1,9.87%
6,O=C(Cn1c(COc2ccccc2)nc2ccccc21)Nc1cc(Cl)c(Cl)cc1Cl,6.88%
7,c1csc(-c2nnc(COc3ccc4c(c3)OCO4)o2)c1,43% (active)
8,O=C(/C=C/c1ccc(Cl)c([N+](=O)[O-])c1)c1ccc(O)cc1,11.3%
9,Cc1ccc(C(=O)N2CCCC2)c(F)c1F,-2.63%
10,CCc1ccc(NC(=O)CN2C(=O)CSC2=O)cc1,24.5% (active)
11,CC(C)(C)C(=O)N(Cc1ccccc1)c1ccccn1,0.801%
12,Cc1ccccc1Nc1c([N+](=O)[O-])ccc2nonc12,0.319%
13,Cc1ccccc1-c1ccc(C(=O)O)s1,27.3%
14,O=C(c1cccnc1)N(c1cc2sc(=O)oc2c2ccccc12)S(=O)(=O)c1ccccc1,-2.05%
15,COc1cccc(-n2c(SCC(=O)c3c[nH]c4ccccc34)nc3ccccc3c2=O)c1,-2.32%
16,CCC(C)[C@H]1COCCS(=O)(=O)N1Cc1ccc(C)cc1 (some centres not stated),1.06%
17,O=C(c1ccc(F)cc1)C1CCN(Cc2cn[nH]c2-c2ccccc2)CC1,-1.57%
18,O=c1[nH]nc(SCCS(=O)(=O)c2ccc(F)cc2)n1-c1ccccc1C(F)(F)F,-1.24%
19,COc1cc(N2CCCC2)c(OC)cc1/C=C(/C#N)c1cccc(Br)c1,-3.93%
20,Cc1ccc(/C=C(\C#N)C(=O)Nc2cccc3ncccc23)o1,-2.46%
21,Cn1c(SCC(=O)N/N=C/c2ccc(O)c(O)c2)nc2ccccc21,-3.26%
22,Cc1cccc(OCC(=O)NCC(=O)N/N=C/c2ccc(N(C)C)cc2)c1,1.69%
23,Cc1ccc(-c2nc(C)sc2CC(=O)OCC(=O)Nc2c(F)cccc2F)cc1,1.62%

# Reference: PubChem BioAssay AID2314 (National Center for Advancing Translational Sciences (NCATS), 2010)
